Assay results taken from PubChem BioAssay AID1159580 (chemical genetic matrix, 2015).
Hit rate of the full screen: of about 5,500 compounds, about 2,000 (36%) were called active. Roughly 18% stayed inconclusive and do not appear here. Rule as the data show it: active = normalized growth mostly below about 0.91 (no sharp cut-off); inconclusive = no clear call, values can overlap the other calls; inactive = mostly above about 0.92. This is one part of the list.

Experiment: chemical genetic growth profiling, strain panel (AID 1159580);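 also: tested at 20 µM; growth read once vehicle control cultures reached saturation at 30 °C; 1 = growth at the plate median or of vehicle wells; lower values mean less growth of the strain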
Conditions: growth OD
[1] = S. cerevisiae deletion strains, locus YAL013W, strain DEP1, stronger effect = lower value
[2] = S. cerevisiae deletion strains, locus YGR229C, strain SMI1, stronger effect = lower value
[3] = S. cerevisiae deletion strains, locus YJR075W, strain HOC1, stronger effect = lower value
[4] = S. cerevisiae deletion strains, locus YMR263W, strain SAP30, stronger effect = lower value
[5] = S. cerevisiae deletion strains, locus YMR307W, strain GAS1, stronger effect = lower value
[6] = S. cerevisiae deletion strains, locus YNL153C, strain GIM3, stronger effect = lower value
[7] = S. cerevisiae deletion strains, locus YNL322C, strain KRE1, stronger effect = lower value
[8] = S. cerevisiae deletion strains, locus YPL055C, strain LGE1, stronger effect = lower value
[9] = S. cerevisiae deletion strains, locus YPL241C, strain CIN2, stronger effect = lower value

Measured: normalized growth

C[C@H]1O[C@@H](n2cc(F)c(=O)[nH]c2=O)[C@H](O)[C@@H]1O
inactive: [1] 1.04 | S. cerevisiae deletion strains, locus YAL040C, strain CLN3, stronger effect = lower value 1 | S. cerevisiae deletion strains, locus YCL061C, strain MRC1 (second series), stronger effect = lower value 1.01 | S. cerevisiae deletion strains, locus YDR363W, strain ESC2, stronger effect = lower value 1.02 | S. cerevisiae deletion strains, locus YER002W, strain NOP16, stronger effect = lower value 1.04 | [2] 1.07 | [3] 1.01 | [4] 1.01 | [5] 1 | [6] 1.02 | S. cerevisiae deletion strains, locus YNL175C, strain NOP13, stronger effect = lower value 1 | S. cerevisiae deletion strains, locus YNL197C, strain WHI3, stronger effect = lower value 1 | S. cerevisiae deletion strains, locus YNL224C, strain SQS1, stronger effect = lower value 0.984 | [7] 1.02 | S. cerevisiae deletion strains, locus YOR083W, strain WHI5 (second series), stronger effect = lower value 1.01 | [8] 1.02 | [9] 1.01

C[C@H]1OC(n2cc(F)c(=O)[nH]c2=O)C(O)[C@@H]1O (stereo partly drawn)
inactive: [1] 1 | S. cerevisiae deletion strains, locus YBR021W, strain FUR4, stronger effect = lower value 1 | S. cerevisiae deletion strains, locus YBR229C, strain ROT2, stronger effect = lower value 1.01 | S. cerevisiae deletion strains, locus YCL029C, strain bik1, stronger effect = lower value 0.973 | S. cerevisiae deletion strains, locus YDL035C, strain GPR1, stronger effect = lower value 1 | S. cerevisiae deletion strains, locus YDL074C, strain BRE1, stronger effect = lower value 1.02 | S. cerevisiae deletion strains, locus YDL101C, strain DUN1, stronger effect = lower value 1 | S. cerevisiae deletion strains, locus YDL134C, strain PPH21, stronger effect = lower value 1 | S. cerevisiae deletion strains, locus YDL185W, strain tfp1, stronger effect = lower value 0.97 | S. cerevisiae deletion strains, locus YDL192W, strain arf1, stronger effect = lower value 0.97 | S. cerevisiae deletion strains, locus YDR101C, strain arx1, stronger effect = lower value 1 | S. cerevisiae deletion strains, locus YDR150W, strain NUM1, stronger effect = lower value 0.982 | S. cerevisiae deletion strains, locus YDR162C, strain NBP2, stronger effect = lower value 1.04 | S. cerevisiae deletion strains, locus YDR318W, strain mcm21, stronger effect = lower value 0.973 | S. cerevisiae deletion strains, locus YDR388W, stronger effect = lower value 0.986 | S. cerevisiae deletion strains, locus YDR502C, strain sam2, stronger effect = lower value 1 | S. cerevisiae deletion strains, locus YEL061C, strain CIN8, stronger effect = lower value 1 | S. cerevisiae deletion strains, locus YER110C, stronger effect = lower value 0.948 | S. cerevisiae deletion strains, locus YER155C, strain BEM2, stronger effect = lower value 0.995 | S. cerevisiae deletion strains, locus YER167W, strain BCK2, stronger effect = lower value 0.989 | S. cerevisiae deletion strains, locus YGL078C, strain dbp3, stronger effect = lower value 0.979 | S. cerevisiae deletion strains, locus YGL086W, strain mad1, stronger effect = lower value 0.957 | S. cerevisiae deletion strains, locus YGL248W, strain PDE1, stronger effect = lower value 1.01 | S. cerevisiae deletion strains, locus YGR078C, strain PAC10, stronger effect = lower value 1.02 | S. cerevisiae deletion strains, locus YGR135W, strain pre9, stronger effect = lower value 1 | [2] 1.03 | S. cerevisiae deletion strains, locus YGR252W, strain gcn5, stronger effect = lower value 1.01 | S. cerevisiae deletion strains, locus YHR030C, strain SLT2, stronger effect = lower value 0.996 | S. cerevisiae deletion strains, locus YHR079C, strain IRE1 (second series), stronger effect = lower value 0.985 | S. cerevisiae deletion strains, locus YHR094C, strain hxt1, stronger effect = lower value 0.968 | S. cerevisiae deletion strains, locus YHR129C, strain ARP1, stronger effect = lower value 1 | S. cerevisiae deletion strains, locus YHR200W, strain rpn10, stronger effect = lower value 0.969 | S. cerevisiae deletion strains, locus YIL066C, strain RNR3, stronger effect = lower value 0.99 | S. cerevisiae deletion strains, locus YIL073C, strain SPO22, stronger effect = lower value 0.894 | S. cerevisiae deletion strains, locus YIL125W, strain kgd1, stronger effect = lower value 0.973 | S. cerevisiae deletion strains, locus YIR030C, strain dcg1, stronger effect = lower value 0.982 | S. cerevisiae deletion strains, locus YJL095W, strain BCK1, stronger effect = lower value 1.04 | S. cerevisiae deletion strains, locus YJL134W, strain LCB3, stronger effect = lower value 1.01 | S. cerevisiae deletion strains, locus YJL168C, strain set2, stronger effect = lower value 0.993 | S. cerevisiae deletion strains, locus YJL187C, strain SWE1 (second series), stronger effect = lower value 1.01 | S. cerevisiae deletion strains, locus YJR043C, strain POL32, stronger effect = lower value 0.993 | [3] 1.01 | S. cerevisiae deletion strains, locus YKL009W, strain mrt4, stronger effect = lower value 0.959 | S. cerevisiae deletion strains, locus YKL068W, stronger effect = lower value 0.98 | S. cerevisiae deletion strains, locus YKL085W, strain MDH1 (second series), stronger effect = lower value 0.981 | S. cerevisiae deletion strains, locus YKL085W, strain MDH1, stronger effect = lower value 0.981 | S. cerevisiae deletion strains, locus YKL190W, strain CNB1, stronger effect = lower value 1 | S. cerevisiae deletion strains, locus YKR001C, strain vps1, stronger effect = lower value 0.966 | S. cerevisiae deletion strains, locus YLR039C, strain RIC1, stronger effect = lower value 0.994 | S. cerevisiae deletion strains, locus YLR058C, strain SHM2, stronger effect = lower value 0.993 | S. cerevisiae deletion strains, locus YLR102C, strain apc9, stronger effect = lower value 0.983 | S. cerevisiae deletion strains, locus YLR262C, strain YPT6, stronger effect = lower value 1 | S. cerevisiae deletion strains, locus YLR268W, strain sec22, stronger effect = lower value 0.995 | S. cerevisiae deletion strains, locus YLR330W, strain CHS5, stronger effect = lower value 0.994 | S. cerevisiae deletion strains, locus YLR342W, strain FKS1 (second series), stronger effect = lower value 0.991 | S. cerevisiae deletion strains, locus YLR371W, strain rom2, stronger effect = lower value 0.961 | S. cerevisiae deletion strains, locus YLR418C, strain cdc73, stronger effect = lower value 1.05 | S. cerevisiae deletion strains, locus YML016C, strain PPZ1, stronger effect = lower value 1 | S. cerevisiae deletion strains, locus YML032C, strain rad52, stronger effect = lower value 0.951 | S. cerevisiae deletion strains, locus YML124C, strain tub3, stronger effect = lower value 0.974 | S. cerevisiae deletion strains, locus YMR078C, strain ctf18, stronger effect = lower value 0.945 | S. cerevisiae deletion strains, locus YMR223W, strain ubp8, stronger effect = lower value 0.975 | [4] 1.02 | [5] 0.977 | S. cerevisiae deletion strains, locus YNL067W, strain RPL9B, stronger effect = lower value 1.02 | S. cerevisiae deletion strains, locus YNL128W, strain TEP1, stronger effect = lower value 1.01 | [6] 1.02 | S. cerevisiae deletion strains, locus YNL233W, strain BNI4, stronger effect = lower value 1.02 | S. cerevisiae deletion strains, locus YNL250W, strain rad50, stronger effect = lower value 0.984 | S. cerevisiae deletion strains, locus YNL271C, strain bni1, stronger effect = lower value 0.988 | S. cerevisiae deletion strains, locus YNL298W, strain CLA4, stronger effect = lower value 0.963 | S. cerevisiae deletion strains, locus YNL307C, strain MCK1, stronger effect = lower value 0.967 | [7] 0.998 | S. cerevisiae deletion strains, locus YNR052C, strain pop2, stronger effect = lower value 0.958 | S. cerevisiae deletion strains, locus YOL006C, strain TOP1, stronger effect = lower value 1.03 | S. cerevisiae deletion strains, locus YOL012C, strain htz1 1.08 | S. cerevisiae deletion strains, locus YOL147C, strain pex11, stronger effect = lower value 0.982 | S. cerevisiae deletion strains, locus YOR061W, strain CKA2, stronger effect = lower value 1.01 | S. cerevisiae deletion strains, locus YOR069W, strain VPS5, stronger effect = lower value 1 | S. cerevisiae deletion strains, locus YOR136W, strain idh2, stronger effect = lower value 0.983 | S. cerevisiae deletion strains, locus YOR144C, strain elg1, stronger effect = lower value 0.965 | S. cerevisiae deletion strains, locus YOR184W, strain ser1, stronger effect = lower value 0.921 | S. cerevisiae deletion strains, locus YOR316C, strain cot1, stronger effect = lower value 0.974 | [8] 1.02 | [9] 0.996 | S. cerevisiae deletion strains, locus YPR119W, strain clb2, stronger effect = lower value 0.985 | S. cerevisiae deletion strains, locus YPR141C, strain kar3, stronger effect = lower value 0.974 | S. cerevisiae deletion strains, locus YPR163C, strain tif3, stronger effect = lower value 0.964 | S. cerevisiae deletion strains, locus YPR167C, strain met16, stronger effect = lower value 0.988 | S. cerevisiae deletion strains, strain wtn01, stronger effect = lower value 0.994 | S. cerevisiae strains, strain wild type, stronger effect = lower value 1
